In PubChem BioAssay (NCI):
This is part of a sample that, as a whole, favours compounds with a hit. Of some 83,000 tested, about 20% had one in any assay.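 How to read the values: 0–100, growth inhibition (40 = 60% inhibited); 0, no net growth; -100 to 0, cell death (-40 = 40% of starting cells died; -100 = all dead).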 A number with no mark means an inactive call. Calls of active or inactive are those of the source. The calls were made as follows: active = growth percent below 10; inactive = the rest.

Key:
Assay in all cases: NCI-60 one-dose screen, 48 h (100 = growth as untreated, 0 = no growth, -100 = all killed)
Settings in all cases: 10 µM unless noted
[1] = system: T-47D breast
[2] = system: BT-549 breast
[3] = system: MDA-MB-435 melanoma
[4] = system: MCF7 breast
[5] = system: HCT-116 colon
[6] = system: HCC-2998 colon
[7] = system: KM12 colon

Compound | growth [1] | growth [2] | growth [3] | growth [4] | growth [5] | growth [6] | growth [7]
COc1ccc(-c2cc(-c3ccc(N(C)C)cc3)nc(NC(=O)c3cccnc3)n2)cc1 | 85.6% | 119% | 103% | 81.9% | 102% | 120% | 98.3%
COc1ccc(-c2ccc(-c3ccc(C(=N)N)o3)o2)cc1 | 26.7% | 59.6% | -65.4% (active) | 10.4% | -5.19% (active) | -48.7% (active) | 11%
CC1=C([Se]CC(OC(=O)[C@@H](CO)NC(=O)OC(C)(C)C)C(=O)NCCCCCC(=O)OCc2ccccc2)C(=O)c2ccccc2C1=O (stereo partly specified) | -94.3% (active) | -98.6% (active) | -83.3% (active) | -44.7% (active) | -88.9% (active) | -92.5% (active) | -52.7% (active)
CO[C@H]1CC(c2ccc[nH]2)=N[C@]12O[C@@H](C)C[C@@H]1CCCCCCCc3ccc([nH]3)[C@H]12 | 11.8% | 33.7% | 15.2% | 16.5% | 8.1% (active) | 22.1% | 18.3%
[2H]C([2H])([2H])Oc1c(F)cccc1/C=C/C(=O)/C=C(O)/C=C/c1cccc(F)c1OC([2H])([2H])[2H] | 83.8% | 97.6% | 94.9% | 74.5% | 84.1% | 112% | 102%
C(CCCSC1=NCCN1)CCSC1=NCCN1 | 101% | 112% | 103% | 97.5% | 90.7% | 103% | 113%
Cn1cc(-c2csc(-c3cn(CCO)c4ccc(F)cc34)n2)c2cccnc21 | 9.75% (active) | 52.8% | 1.7% (active) | 34.9% | 35.8% | 64.1% | 30.6%
CSc1nc(CC(C)C)c(C#N)c(=O)n1C | 33.4% | 58.8% | 65.8% | 38.7% | 60.4% | 79.4% | 86.5%
CCCNNC(=O)c1ccc(CNC(=O)/C=C/c2ccccc2)cc1 | 0.925% [2.5 µM] (active) | 77.2% [2.5 µM] | 31.8% [2.5 µM] | 30.6% [2.5 µM] | 1.27% [2.5 µM] (active) | 34.2% [2.5 µM] | 47.1% [2.5 µM]
COc1cc(C2=Nc3c(N)nc(N)nc3NC(c3cccc(Nc4ccnc5cc(C(F)(F)F)ccc45)c3)C2)cc(OC)c1OC (stereo unspecified) | 95.4% | 112% | 69.2% | 37.3% | 48.9% | 77.2% | 66.4%
CN(C)c1ccc(Cc2cc(-c3ccccc3)nn(C/C(=N/O)c3ccccc3)c2=O)cc1 | 11.8% | 61.2% | 38% | 29.1% | 46% | 81.2% | 31.8%
COc1cc2c(cc1OC)CC[N+](CCC[N+](C)(C)C)=C2 | 103% | 92.8% | 103% | 95.1% | 95.2% | 89.5% | 103%
Cc1c(Cl)cccc1NC(=O)c1sc2nc3c(cc2c1N)CCCC3 | 35% | 52.6% | -16.1% (active) | 16.3% | 24.4% | 58.5% | 23.6%
Cn1ccnc1C(=O)/C=C/c1ccc(CC(=O)Nc2cc(F)c(F)c(F)c2)cc1 | 29.2% | 16.3% | 19.2% | 10.7% | 5.93% (active) | 4.93% (active) | 9.05% (active)
Nc1nc(N)c2c(n1)NC(c1ccc3c(c1)OCO3)CC(c1cccc(Nc3ccncc3)c1)=N2 (stereo unspecified) | 88.5% | 117% | 50.5% | 63% | 43.7% | 88.1% | 80%
Cn1ncc(CC(=O)O)c1-n1nnc2cc(Cl)ccc2c1=O | 102% | 102% | 92.7% | 110% | 99.5% | 107% | 102%
CC(C)(C#N)c1cc(C(=O)Nc2cc(Nc3ncccc3-c3ncnc4nc[nH]c34)ccc2F)cc(C(F)(F)F)c1 | 52% | 71% | 29.5% | 57.4% | 15.4% | 41.8% | 43.7%

Compound | growth [1] | growth [2] | growth [3] | growth [4] | growth [5] | growth [6] | growth [7]
CCN(CC)CCCNc1cc(OC)cc2cccnc12 | 93.3% | 112% | 115% | 64% | 100% | 111% | 96.9%
CCN1C(=O)N(CC)C2C1NN=c1s/c(=C\c3ccc([N+](=O)[O-])cc3)c(=O)n12 (stereo unspecified) | 23.9% | 32.7% | -23.4% (active) | 7.6% (active) | 7.31% (active) | 11.4% | 19.6%
CC1(C)CC[C@]2(CO)CC[C@]3(C)C(=CC[C@@H]4[C@@]5(C)CCNCC(C)(C)[C@@H]5CC[C@]43C)[C@@H]2C1 | 56.3% | 90.1% | 41.6% | 38.6% | 55.5% | -60.8% (active) | 34.7%
COc1ccc(C(=O)/C=C/c2ccc(C)cc2)cc1S(N)(=O)=O | 94.1% | 64.1% | 88.3% | 22% | 9.96% (active) | 99% | 44.3%
Oc1ccc(C(c2ccc(O)cc2)c2ccc(Cl)cn2)cc1 | -34.4% (active) | -30.1% (active) | 101% | -17.3% (active) | 27.6% | 1.05% (active) | 20.8%
CCCC1Cc2cc(-n3nc(C)c4c3CC(C)(C)CC4=O)cc(NC3CCC(O)CC3)c2C(=O)N1 (stereo unspecified) | 46.9% | 68.4% | 26.8% | 36.5% | 15.4% | 34.2% | 15.5%
COc1cc(OCc2cccc(-c3ccccc3)c2C)cc(OC)c1CN1CCCCC1C(=O)NCCOCCOCCN (stereo unspecified) | 71.2% | 84.7% | -72.8% (active) | 51.3% | 22.8% | 88% | 78.9%
CCOC(=O)CSc1nc2sc3c(c2c(=O)n1-c1ccccc1)CCCCC3 | 94.4% | 110% | 107% | 94.5% | 97.3% | 114% | 104%
O=C(Nc1ccccc1)Nc1ccccc1CNc1nc(Nc2ccc(OCCN3CCCC3)cc2)ncc1Cl | 55.7% | 74.8% | 55.2% | 48.9% | 45.7% | 58.3% | 43.7%
O=c1ccc2c(ccc3ncccc32)o1 | 94.6% | 116% | 116% | 95.7% | 113% | 107% | 107%
N#C/C(=N\Nc1ccccc1)C(=O)Nc1cc(-c2ccccc2)nn1-c1ccccc1 | 9.7% (active) | 16.2% | 30.3% | 16.4% | 16.1% | 40.7% | 36.8%
CN(C)c1ccc(/C=C/C2=[N+](C)c3ccccc3C2(C)C)cc1 | 20.5% | 17.2% | 12.9% | 5.64% (active) | 15.7% | 28% | 7.96% (active)
O=C(CSc1nc(-c2ccccc2)cn1-c1ccc(Cl)cc1)c1ccc([N+](=O)[O-])cc1 | 71.3% | 86.8% | 83.5% | 76.1% | 66.9% | 99.6% | 82.6%
O=C(Nc1ccc2[nH]ncc2c1)c1csc(Nc2ccccc2)n1 | 37.1% | 62% | -11.9% (active) | 14.1% | 35.3% | 62.5% | 27.7%
CCOC(=O)c1c(C)n2c(=O)cc(C)c3c(OC(C)=O)c(OC(C)=O)cc1c32 | 52.7% | 80.3% | 83.3% | 62.2% | 23.3% | 84.4% | 86.7%
N#C/C(=C\c1cccc2cnccc12)N1N=NC2C=CC=CC21 (stereo unspecified) | 23.8% | 41.6% | 9.28% (active) | 13.6% | 14.2% | 91.7% | 43.5%
